# Inconclusive results are not listed. Unmarked numbers belong to inactive results. Activity calls are given as the source filed them. Calls come from the whole dose curve; as a rule, active = well fitted cell-killing curve with a large enough effect in the repeat runs; inconclusive = weak or mixed curves, or effect the other way; inactive = flat fitted curve, though single readings scatter.
# Experiment: qHTS assay to identify small molecule agonists of the androgen receptor (AR) signaling pathway in the presence of an antagonist - cell viability counter screen (AID 1259379); note: nearly all actives have a fitted effect of over 25% in size;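 for activity change, negative = cytotoxicity: MDA-kb2 human breast cancer cells carrying an MMTV luciferase reporter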
# Details: MDA-kb2 viability, CellTiter-Fluor, 16 h; series mostly up to 92.4 µM; activity change, negative = cytotoxicity: at the top concentration
# Procedure, shortened: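 Viability counter screen: CellTiter-Fluor fluorescence, measured in the same wells as the luciferase read-out. MDA-kb2 cells, 3,000/well, with nilutamide at 3.0uM final and compounds at 15 concentrations, 16 hr at 37C, 0% CO2.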
# % is set by controls: 0 for no effect and ±100 for the full control effect; potency is the fitted concentration of half-maximal effect.
SMILES,"activity change, negative = cytotoxicity",Potency
NC(=O)c1ccccc1C(N)=O,8.26%,–
CCCCCO,1.22%,–
c1ccc(CN(Cc2ccccc2)Cc2ccccc2)cc1,1.12%,–
CC(C)(C)c1cc(C=O)cc(C(C)(C)C)c1O,1.07% [at 42.5 µM],–
O=C(O)c1ccc(O)c(O)c1,3.89%,–
O=[N+]([O-])c1ccccc1CCO,5.17%,–
CCC(C)CCCC(C)(C)O (stereo not given),-0.4%,–
COc1ccc(/C(C)=C/C(=O)O)c(OC)c1,1.6% [at 42.5 µM],–
Cc1c(N=C=O)cccc1N=C=O,-0.34%,–
CC(C)Cc1nccs1,-1.11%,–
CO[C@@H]1COCC[C@@H]1N[C@@H]1CC[C@@](C(=O)N2CCc3ncc(C(F)(F)F)cc3C2)(C(C)C)C1,2.76%,–
NCCOCCOCCN,-1.53%,–
O=C1CCCN1CCO,-8.05%,–
CC1=CC(=C(c2ccc(N)cc2)c2ccc(N)cc2)C=CC1=N,–,3.1 µM (active)
C=CC(C)CCC=C(C)C (stereo not given),-1.17%,–
CC1(C)CC(O)CC(C)(C)N1[O],-3.82%,–
CCOC(=O)CC(O)(CC(=O)OCC)C(=O)OCC,0.746%,–
O=C1OC(=O)C2CC=CCC12 (stereo not given),-1.61%,–
CCCc1ccc(OC)cc1,-1.56%,–
O=C(Nc1ccc2c(c1)Cc1ccccc1-2)C(F)(F)F,-4.91%,–
CC(=O)c1ccc(Cl)c(Cl)c1Cl,-1.12%,–

# Experiment: qHTS assay to identify small molecule agonists of the estrogen receptor beta (ER-beta) signaling pathway - cell viability counter screen (AID 1259380); note: nearly all actives have a fitted effect of over 30% in size
# Details: ER-beta-bla HEK293T viability, CellTiter-Glo luminescence, 16 h; series mostly up to 92.4 µM; activity change, negative = cytotoxicity: at the top concentration
# Procedure, shortened: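 Luminescence read-out (CellTiter-Glo, 30 min, room temp) taken in the same wells as the beta-lactamase reporter assay; ER-beta-UAS-bla HEK293T cells exposed to DMSO-dissolved compounds for 16 hr at 37C in 2% charcoal-stripped FBS medium.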
SMILES,"activity change, negative = cytotoxicity",Potency
CCOc1ccc2c(c1)C(C)CC(C)(C)N2 (stereo not given),-1.52%,–
O=c1c2ccccc2oc2ccccc12,-3.23%,–
Cc1cccc(C)c1NC(=O)CN1CCCC1,-0.357% [at 42.5 µM],–
Cc1cc(N)n(-c2ccccc2)n1,0.272%,–
Cc1nc(C)c(C)nc1C,-14.4%,–
O=C(O)c1ccccc1[N+](=O)[O-],5.15%,–
Cc1c(Cl)cccc1[N+](=O)[O-],1.37%,–
CCOc1ccccc1O,11.1%,–
O=C(c1ccc(Cl)cc1)c1ccc(Cl)cc1,9.53%,–
CC/C=C\CCO,1.07%,–
CCCCCCOC(=O)c1ccccc1,–,27.3 µM (active)
CC(O)C(C)O (stereo not given),3.38%,–
FC1(F)C(F)(F)C(F)(F)C2(F)C(F)(C1(F)F)C(F)(F)C(F)(F)C1(F)C(F)(F)C(F)(F)C(F)(F)C(F)(F)C12F (stereo not given),5.3%,–
NC(=O)c1ccccc1C(N)=O,–,61.4 µM (active)
CCCCCO,6.32%,–
CC(C)(C)c1cc(C=O)cc(C(C)(C)C)c1O,0.355% [at 42.5 µM],–
O=C(O)c1ccc(O)c(O)c1,1.98%,–
O=[N+]([O-])c1ccccc1CCO,-0.489%,–
CCC(C)CCCC(C)(C)O (stereo not given),3.94%,–
Cc1c(N=C=O)cccc1N=C=O,4.86%,–
CC(C)Cc1nccs1,-9.84%,–
O=C1CCCN1CCO,–,43.3 µM (active)
C=CC(C)CCC=C(C)C (stereo not given),6.92%,–
CC1(C)CC(O)CC(C)(C)N1[O],-0.492%,–
CCOC(=O)CC(O)(CC(=O)OCC)C(=O)OCC,4.44%,–
O=C1OC(=O)C2CC=CCC12 (stereo not given),-2.93%,–
CCCc1ccc(OC)cc1,10.1%,–
O=C(Nc1ccc2c(c1)Cc1ccccc1-2)C(F)(F)F,-10.6%,–
CC(=O)c1ccc(Cl)c(Cl)c1Cl,-3.73%,–
